PubChem BioAssay (NCI)
The panel holds about 83,000 compounds, 20% with a hit somewhere; the sample as a whole holds those more often.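 Results are percent growth after 48 hours of single-concentration exposure. 100 means growth as in untreated cells, lower positive values show inhibition; negative values down to -100 show cell death.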 Active and inactive are the calls of the source. How the source made its calls: active means growth percent below 10; inactive means the rest.

system: NCI-H226 lung; test: NCI-60 one-dose screen, 48 h (100 = growth as untreated, 0 = no growth, -100 = all killed); details: 10 µM unless noted

Compound | growth
COc1ccc2c(c1)c(-c1nc(-c3c[nH]c4ncccc34)cs1)cn2CCO | 36.5% (inactive)
O=C(NNC(=O)c1ccc(NC(=O)c2ccccn2)cc1)Nc1ccc2ccccc2c1 | 103% (inactive)
COc1ccc(/C=C/C(=O)c2cc(OC)c(OC)c(OC)c2)cc1OCC(=O)Nc1nc2ccc(OC(F)(F)F)cc2s1 | 40.6% (inactive)
O=C(CN1CCCCCC1)Nc1nc2ccc(NCc3ccc(Cl)cc3)cc2s1 | 93.5% (inactive)
CCCCCCCCCCCCCCCCCCOc1ccccc1CC(=O)NCC[N+]1(C)CCCCC1 | 74.2% (inactive)
COc1cc(-c2nc3sccn3c2-c2ccnc(NCCNS(=O)(=O)c3ccc(Cl)cc3)n2)ccc1F | 8.63% (active)
S=c1nc2oc(-c3ccccc3)c(-c3ccccc3)c2c(/N=C\c2ccco2)[nH]1 | 102% (inactive)
O=C1Nc2ccccc2/C1=C\c1c[nH]c2ccc(Br)cc12 | 34.9% (inactive)
COc1ccc(Nc2ncccc2/C=C/C(=O)c2cc(OC)c(OC)c(OC)c2)cc1 | -43.2% (active)
COc1cc(OC)c(/C=C/C(=O)c2c(O)cc(OC)c(C3CCN(C)CC3)c2OC)c(OC)c1 | -47.7% (active)
N#Cc1c(-c2ccccc2)nc(SCc2nnc(-c3ccc(Cl)cc3)o2)[nH]c1=O | 97.2% (inactive)
CC(=O)ON1CCCC(P(=O)(OCCSC(=O)C(C)(C)C)OCCSC(=O)C(C)(C)C)C1=O (stereo not given) | 33.6% (inactive)
COc1cccc(CCNc2ncnc3c2ncn3Cc2nnc3c4ccccc4c(Cl)nn23)c1 | 66.6% (inactive)
O=C(CN1CCN(c2cc3c(cc2F)c(=O)c(C(=O)O)cn3C2CC2)CC1)N/N=C/c1ccco1 | 94.1% (inactive)
COc1ccc(C2=CC(c3cc(OC)c(OC)c(OC)c3)n3ncnc3N2)cc1 (stereo not given) | 51.1% (inactive)
O=C(CI)NC(=O)NC(=O)NCc1ccccc1 | -43.6% (active)
CC[C@]12C=CCN3CC[C@@]4(c5ccc(OC)cc5N(C)[C@H]4[C@@](O)(C(=O)OC)[C@@H]1OC(=O)CCC[P+](c1ccccc1)(c1ccccc1)c1ccccc1)[C@@H]32 | 14% (inactive)
CC1CCN(C(=S)SCC(=O)NC(=O)c2ccccc2)CC1 | 109% (inactive)
C=C1C(=O)O[C@H]2[C@H]1CC/C(COC(=O)c1cc3cc(Cl)ccc3[nH]1)=C\CC[C@@]1(C)O[C@@H]21 | -64.2% (active)
COC(=O)/C=C1/SC(=Nc2ccc([N+](=O)[O-])cc2)N(CCc2c[nH]c3ccc(O)cc23)C1=O | 86.1% (inactive)

Compound | growth
COc1ccc(CCN(CC(=O)N(CC(N)=O)C2CCC[C@@H]2OCc2ccccc2)C(=O)CN(C(=O)CN(CCc2ccc(Cl)cc2)C(=O)CN(C(=O)CN(C)Cc2ccccc2F)[C@H](C)C2CCCCC2)[C@H](C)C2CCCCC2)cc1OC (stereo not given in full) | 53.5% (inactive)
CC(=O)OC[C@]12CC[C@@H]([C@@H](C)c3nnc(-c4ccncc4)o3)[C@@H]1[C@H]1CC[C@@H]3[C@@]4(C)CC[C@H](OC(C)=O)C(C)(C)[C@@H]4CC[C@@]3(C)[C@]1(C)CC2 | 60.6% (inactive)
COc1ccc(/C(C)=C(/c2ccc(OCCCN(C)C)cc2)c2ccc(OC(=O)c3ccccc3)cc2)cc1 | 102% (inactive)
COc1ccc2nc(Cl)c(/C=C3\CC(c4ccccc4)=NN(c4ccccc4)C3=O)cc2c1 | 55.6% (inactive)
CC(C)(C)c1cc(Cl)c(O)c(CNCCO)c1 | 98.5% (inactive)
CCS/C(Nc1ccccc1)=C(\C#N)C(=O)Nc1ccc(OC)cc1 | 57.9% (inactive)
COc1ccc(/C=C/c2c(C(=O)/C=C/c3ccccc3)c(C)nc3ccccc23)cc1 | 45.5% (inactive)
C#COc1cccc(Nc2ncnc3cc(NC(=O)[C@@H](C)Cl)ccc23)c1 | 41.4% [6.25 µM] (inactive)
COc1ccc(Cn2cc3c(c2-c2ccccc2)CCc2cnoc2-3)cc1 | 43.6% (inactive)
Cc1cc2c(cc1C)N(C(=O)CCl)CC(=O)N2 | 33.1% (inactive)
Oc1c(CN2CCC(N3CCCCC3)CC2)cc(Cc2cc(CN3CCC(N4CCCCC4)CC3)c(O)c3ncccc23)c2cccnc12 | 5.18% (active)
OCCNCCNC(Cc1ccc(Cl)cc1)c1ccccc1 (stereo not given) | 98.1% (inactive)
COc1cccc(-c2cc(-c3cccc(Cl)c3)c(C#N)c(=O)[nH]2)c1 | 91.4% (inactive)
CN(C)CCCNC(=O)c1cncnc1Nc1ccc(OCc2cccc(F)c2)c(Cl)c1 | 89% (inactive)
O=C1Nc2ccccc2C1(c1c[nH]c2ccccc12)c1c[nH]c2ccccc12 | 8.63% (active)
Cc1cc(Nc2ccc(C(=O)N3CCCC3)cc2)nc(NCCCNc2ccnc3cc(Cl)ccc23)n1 | 105% (inactive)
NC1(CO)COC(c2ccccc2)OC1 (stereo not given) | 103% (inactive)
O=C(CCCCCNC(=O)c1cc(=O)c(O)co1)Nc1ccccc1 | 105% (inactive)
O=S(=O)(NCCNc1nccc(-c2c(-c3cccc(O)c3)nc3occn23)n1)c1ccc(Br)cc1 | 37.1% (inactive)
C/C(=N\O)c1ccc(NC(=O)CSc2nnc(-c3cc(-c4ccc(S(N)(=O)=O)cc4)nc4ccccc34)n2-c2ccccc2)cc1 | 80.4% (inactive)
